In PubChem BioAssay (Tox21) one finds Potency, outcome and activity change, positive = activation data, which are given here for twelve compounds.

For test [1], the target named is Luciferin 4-monooxygenase (Photinus pyralis) (UniProt P08659). As to the kind of experiment: qHTS assay to identify small molecule inhibitors of firefly luciferase (AID 1224835). Note: nearly all actives have a fitted effect of over 25% in size. Summed up:
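Inhibition of purified Photinus luciferase is measured by luminescence. Substrate levels (D-luciferin, ATP) sit at their KM values. Each compound is tested in a concentration series.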

Test [2] in a line: qHTS assay to identify small molecule agonists of the constitutive androstane receptor (CAR) signaling pathway - cell viability counter screen (AID 1224836). Note: nearly all actives have a fitted effect of over 45% in size. Summed up: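 HepG2 cells stably carrying hCAR and a CYP2B6-2.2kb reporter; 15-concentration compounds plus PK11195 (final 0.75 uM), 23 hr at 37 C/5% CO2. Viability read by CellTiter-Fluor fluorescence.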
Test [3] in a line: qHTS assay to identify small molecule antagonists of the constitutive androstane receptor (CAR) signaling pathway - cell viability counter screen (AID 1224837). Note: nearly all actives have a fitted effect of over 45% in size. In short, it runs like this:
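HepG2 cells stably expressing hCAR and a CYP2B6-2.2kb reporter were plated and pre-incubated 4 hr at 37 C/5% CO2, then given compounds at 15 concentrations plus 50 nM CITCO (final). After 23 hr, viability was read by CellTiter-Fluor fluorescence.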
(In general: In qHTS, concentration-response curves come from the screen itself.)

Test [4] can be described thus: qHTS assay to identify small molecule antagonists of the estrogen related receptor signaling pathway with the pleiotropic PPARgamma coactivator (PGC) from Tox21 10K library - cell viability counter screen (AID 1224840; active = well fitted cell-killing curve with a large enough effect in the repeat runs, not every such curve was filed as active; note: nearly all actives have a fitted effect of over 40% in size). Summed up: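 PGC/ERR cells were seeded at 2,000 cells/well and left 6 hours at 37 C/5% CO2 before pin-tool addition of compounds in DMSO. After 17.5 hours at 37 C, CellTiter-Fluor was added and fluorescence read 30 minutes later.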

For test [5], the target named is Thyrotropin receptor (Homo sapiens) (UniProt P16473). The test can be described thus: qHTS assay to identify small molecule agonists of the thyroid stimulating hormone receptor (TSHR) signaling pathway (AID 1224843; calls by dose curve; note: nearly all actives have a fitted effect of over 45% in size). In short, it runs like this: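 Screening of the Tox21 10K collection used HEK293 cells engineered with TSHR at 800 cells per well. After a 30-min room-temperature compound exposure, HTRF cAMP reagents were added and fluorescence recorded 1 h later.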
Thyrotropin receptor (Homo sapiens), sequence (P16473 whole entry, looked up): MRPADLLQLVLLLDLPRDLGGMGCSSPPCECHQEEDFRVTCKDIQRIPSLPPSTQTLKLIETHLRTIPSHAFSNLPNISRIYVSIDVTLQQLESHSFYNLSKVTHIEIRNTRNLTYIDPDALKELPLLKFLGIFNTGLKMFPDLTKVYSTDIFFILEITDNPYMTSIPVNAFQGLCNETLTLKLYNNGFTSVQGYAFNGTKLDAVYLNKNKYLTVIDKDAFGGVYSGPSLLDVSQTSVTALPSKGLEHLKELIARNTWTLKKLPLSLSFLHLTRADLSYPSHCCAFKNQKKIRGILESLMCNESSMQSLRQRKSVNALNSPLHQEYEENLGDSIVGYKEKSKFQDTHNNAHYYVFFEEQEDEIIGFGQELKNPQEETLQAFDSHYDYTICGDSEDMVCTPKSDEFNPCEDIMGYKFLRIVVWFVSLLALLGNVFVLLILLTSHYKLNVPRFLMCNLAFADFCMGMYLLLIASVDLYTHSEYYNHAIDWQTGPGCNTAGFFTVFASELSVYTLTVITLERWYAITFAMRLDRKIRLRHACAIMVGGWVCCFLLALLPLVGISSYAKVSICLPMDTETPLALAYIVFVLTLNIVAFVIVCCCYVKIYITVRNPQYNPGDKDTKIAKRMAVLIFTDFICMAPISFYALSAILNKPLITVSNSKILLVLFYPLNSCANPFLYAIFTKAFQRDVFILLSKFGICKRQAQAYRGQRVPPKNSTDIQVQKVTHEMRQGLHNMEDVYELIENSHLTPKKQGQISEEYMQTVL

The nature of test [6]: qHTS assay to identify small molecule agonists of the hypoxia (HIF-1) signaling pathway (AID 1224846; active = well fitted activation curve with a large enough effect in the signal ratio in the repeat runs, not every such curve was filed as active; the % refers to the signal ratio). Summed up:
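HRE-bla ME-180 cells (beta-lactamase reporter under hypoxia response element) were plated at 2,000 cells/well in medium with 0.5% dialyzed FBS, rested 5 hrs, then given compounds in DMSO for 17 hrs at 37C, 5% CO2. Reporter induction was read with CCF4-AM FRET substrate.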

Test [7] can be described thus: qHTS assay to identify small molecule agonists of H2AX - cell viability counter screen (AID 1224847; calls by dose curve;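 note: wild-type CHO-K1 cells; top concentration of the series differs between compounds; nearly all actives have a fitted effect of over 30% in size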). Summed up:
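CHO-K1 cells plated overnight at 37C, then exposed 3 h at 37C to compounds at 15 concentrations (0.76% DMSO final). Viability by CellTiter-Glo luminescence after 30 min at room temperature.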

The nature of test [8]: qHTS RealTime-Glo MT Cell Viability Assay in HEK293 cells - 32 hour (AID 1224868). Note: nearly all actives have a fitted effect of over 50% in size. Note: potency is the fitted concentration of half-maximal effect. Summed up:
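Viability tracked continuously by luminescence as live cells reduce a prosubstrate for NanoLuc; HEK293 cells preincubated 5 h, compound-treated at 37 C, and read at 0, 8, 16, 24, 32 and 40 h.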

Test [9] in a line: qHTS RealTime-Glo MT Cell Viability Assay in HepG2 cells - 40 hour (AID 1224870). Note: nearly all actives have a fitted effect of over 50% in size. In short, it runs like this: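 Real-time viability: cells seeded at 600 per well together with NanoLuc and cell-permeant prosubstrate, compounds added after 5 h incubation. Luminescence tracked at 0, 8, 16, 24, 32 and 40 h of exposure.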
In test [10] the target is Nuclear receptor subfamily 1 group I member 3 (Homo sapiens) (UniProt Q14994). The test can be described thus: qHTS assay to identify small molecule antagonists of the constitutive androstane receptor (CAR) signaling pathway (AID 1224838). Note: nearly all actives have a fitted effect of over 40% in size. Summed up:
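HepG2 cells stably co-transfected with hCAR and a CYP2B6-2.2kb luciferase reporter were seeded 4 h before compound addition at 15 concentrations. Cells were stimulated with 50 nM CITCO (final) for 24 h at 37 C; luciferase luminescence was then read.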

A short description of test [11]: qHTS assay to identify small molecule antagonists of the estrogen related receptor signaling pathway with the pleiotropic PPARgamma coactivator (PGC) from Tox21 10K library (AID 1224841; call rule not given here; note: actives are mostly falling curves and most rising ones were filed inactive; nearly all actives have a fitted effect of over 50% in size). Summed up: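 PGC/ERR reporter cells were seeded at 2,000 cells/well and held 6 hours at 37 C/5% CO2 before pin-tool addition of compounds in DMSO. After 18 hours at 37 C, One-Glo was added and luminescence read after 30 minutes at room temperature.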

Test [12] can be described thus: qHTS assay to identify small molecule agonists of the estrogen related receptor signaling pathway with the pleiotropic PPARgamma coactivator (PGC) from Tox21 10K library (AID 1224842). Note: nearly all actives have a fitted effect of over 15% in size. Note: potency is the fitted concentration of half-maximal effect. Summed up:
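Luminescence from One-Glo (30 min, room temperature) measured after PGC/ERR cells had 18 h at 37 C with pinned compound (23 nL in DMSO). Cells had been seeded at 2,000 per well and pre-incubated 6 h.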

Test [13] can be described thus: qHTS assay to identify small molecule antagonists of the estrogen related receptor (ERR) signaling pathway from Tox21 library (AID 1224848). Note: nearly all actives have a fitted effect of over 50% in size. Note: potency is the fitted concentration of half-maximal effect. Summed up: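 Antagonist-mode screen of the Tox21 10K library in an NTP-provided ERR reporter cell line; 18 h compound exposure at 37 C, luminescence measured with ONE-Glo.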
Test [14] in a line: qHTS assay to identify small molecule agonists of the estrogen related receptor (ERR) signaling pathway from Tox21 library (AID 1224849; calls by dose curve; note: nearly all actives have a fitted effect of over 15% in size). To be noted: ERR reporter cell line, ONE-Glo luciferase, 18 h; at 92.4 µM (top of the series) unless noted. In short, it runs like this: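 ERR reporter cell line (NTP) seeded, rested 6 h at 37 C/5% CO2, then pinned with Tox21 compounds in DMSO. After 18 h at 37 C, ONE-Glo luciferase luminescence was read following 30 min at room temperature.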

Test [15] in a line: qHTS RealTime-Glo MT Cell Viability Assay in HepG2 cells - 24 hour (AID 1224867). Note: nearly all actives have a fitted effect of over 50% in size. In short, it runs like this:
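Viability was tracked continuously by NanoLuc luminescence from prosubstrate reduced by living HepG2 cells, at successive time points over 40 h of compound exposure. Cells with reagent were preincubated 5 h at 37 °C before compound addition.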

A short description of test [16]: A CellTox Green Cytotoxicity Assay to monitor cytotoxicity in HEK293 cells - 0 hour (AID 1224869). Note: nearly all actives have a fitted effect of over 50% in size. Summed up: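 HEK293 cells premixed with CellTox Green dye were seeded at 600 cells/well and left 5 h at 37 C/5% CO2 before pin transfer of 23 nL compound in DMSO. Fluorescence from dye bound to dead-cell DNA was read during 40 h treatment.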
The target of test [17] is Nuclear receptor subfamily 1 group I member 3 (Homo sapiens) (UniProt Q14994). As to the kind of experiment: qHTS assay to identify small molecule agonists of the constitutive androstane receptor (CAR) signaling pathway (AID 1224839). Note: nearly all actives have a fitted effect of over 15% in size. Note: potency is the fitted concentration of half-maximal effect. Summed up: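 HepG2 cells stably co-transfected with hCAR and a CYP2B6-2.2kb luciferase reporter; compounds at 15 concentrations with 0.75 uM PK11195 present. After 24 hr at 37 C, luciferase read by ONE-Glo luminescence.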
Nuclear receptor subfamily 1 group I member 3 (Homo sapiens), sequence (Q14994 whole entry, looked up): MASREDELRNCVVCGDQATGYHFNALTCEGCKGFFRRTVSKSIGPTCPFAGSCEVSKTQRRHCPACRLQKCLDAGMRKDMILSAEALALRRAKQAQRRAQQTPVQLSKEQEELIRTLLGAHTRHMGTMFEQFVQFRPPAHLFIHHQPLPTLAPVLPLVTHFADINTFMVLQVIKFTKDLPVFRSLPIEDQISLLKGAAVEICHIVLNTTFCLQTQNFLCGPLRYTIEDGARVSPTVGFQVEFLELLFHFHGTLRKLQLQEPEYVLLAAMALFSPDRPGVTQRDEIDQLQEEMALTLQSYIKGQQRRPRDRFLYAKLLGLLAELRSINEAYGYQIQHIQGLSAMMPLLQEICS

Test [18] in a line: qHTS assay to identify small molecule agonists of the hypoxia (HIF-1) signaling pathway - cell viability counter screen (AID 1224844; calls by dose curve; note: nearly all actives have a fitted effect of over 50% in size). In short, it runs like this: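 HRE-bla ME-180 cells in medium with 0.5% dialyzed FBS were preincubated 5 hrs at 37C, exposed to compounds for 17 hrs, then viability was read as CellTiter-Glo luminescence after 30 min at room temperature, in the reporter wells.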

The nature of test [19]: qHTS assay to identify small molecule agonists of H2AX (AID 1224845; active = well fitted activation curve with a large enough effect in the signal ratio in the repeat runs, not every such curve was filed as active; the % refers to the signal ratio). In short, it runs like this:
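Phospho-H2AX Ser139 measured by HTRF (ex 320 nm; em 665 and 620 nm) after 24 hr antibody incubation. Compounds, 15 concentrations, 0.76% DMSO, were applied to CHO-K1 cells for 3hr at 37C before lysis.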

Unmarked numbers belong to inactive results. Records with an inconclusive call do not appear. Active and inactive are the calls of the source. Unless noted, calls come from the whole dose curve; as a rule, active = well fitted curve in the direction sought with a large enough effect in the repeat runs; inconclusive = weak or mixed curves; inactive = no such curve, though single readings can be large; an effect the other way counts as inactive or inconclusive.
% is set by controls: 0 for no effect and ±100 for the full control effect.

Luciferin 4-monooxygenase (Photinus pyralis), sequence (P08659 whole entry, looked up): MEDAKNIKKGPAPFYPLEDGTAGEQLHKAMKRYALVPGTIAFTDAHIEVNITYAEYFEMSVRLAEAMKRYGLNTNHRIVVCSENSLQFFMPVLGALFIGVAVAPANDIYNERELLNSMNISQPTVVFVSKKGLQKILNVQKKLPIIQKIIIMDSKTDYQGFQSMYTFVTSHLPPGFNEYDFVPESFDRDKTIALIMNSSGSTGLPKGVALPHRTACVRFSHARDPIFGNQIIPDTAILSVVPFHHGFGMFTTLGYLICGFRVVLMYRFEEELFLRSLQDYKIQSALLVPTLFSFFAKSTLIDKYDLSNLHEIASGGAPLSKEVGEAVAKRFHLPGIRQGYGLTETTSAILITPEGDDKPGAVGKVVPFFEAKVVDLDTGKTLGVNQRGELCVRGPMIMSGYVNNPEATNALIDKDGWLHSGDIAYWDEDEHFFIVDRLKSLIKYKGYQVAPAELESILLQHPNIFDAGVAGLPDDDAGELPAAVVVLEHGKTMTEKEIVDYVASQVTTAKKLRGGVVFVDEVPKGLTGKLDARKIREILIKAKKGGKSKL

Consider `CCOc1cc(N)c(Cl)cc1C(=O)NCC1CN(Cc2ccc(F)cc2)CCO1` (configuration not stated), for which the Potency entry in test [1], in [2], in test [3], in test [4], in test [5] and in test [7] was “inactive” in each case. Further, the Potency entry in test [9] is “inactive”. For the same compound, the compound was classed as inactive in [6]. The Potency in test [8] is 16.9 µM (active).

In the case of `O=C(C(=O)c1ccccc1)c1ccccc1`, the Potency entry in [1], in test [2], in test [3], in test [10], in [4] and in [11] was “inactive” in each case. The Potency entry in [12], in test [7], in [13], in [15], in test [8] and in test [16] was “inactive” throughout. In addition, the Potency result in test [9] was “inactive”. Besides, the call in test [6] was inactive. The activity change, positive = activation in test [14] was 5.83%.

Regarding `CCOC(=O)N1CCC(n2c(=O)[nH]c3cc(Cl)ccc32)CC1`, the Potency entry in [1], in test [2], in test [3], in [17], in test [5] and in test [18] was “inactive” in each case. The Potency entry in test [15] and in test [9] was “inactive” each time. Further, the result in [6] was inactive.

For the compound `C[C@@H]1C[C@H]2[C@@H]3CCC4=CC(=O)C=C[C@]4(C)[C@@]3(F)[C@@H](O)C[C@]2(C)[C@@]1(O)C(=O)CO`, the Potency result in [2], in [3], in [17], in test [4], in test [19] and in test [7] was “inactive” each time. Also, the Potency entry in test [15], in [8], in [16] and in test [9] was “inactive” throughout.

Take `CCCCC(=O)O[C@]1(C(=O)CO)[C@@H](C)C[C@H]2[C@@H]3CCC4=CC(=O)C=C[C@]4(C)[C@@]3(F)[C@@H](O)C[C@@]21C`: the Potency entry in test [1], in test [2], in test [3], in test [12], in test [16] and in test [9] was “inactive” in each case. Moreover, the compound was classed as inactive in test [6]. For the same compound, the Potency in test [13] was 54.5 µM (active). The activity change, positive = activation in test [14] was -45.4%.

Turning to `Cn1c(=O)c2c(ncn2CC(=O)O)n(C)c1=O`, the Potency result in test [1], in [2], in [3], in [4], in [5] and in test [19] was “inactive” throughout. Also, the Potency entry in test [7], in [15], in test [8], in test [16] and in test [9] was “inactive” each time. Also, in test [6], the outcome was inactive.

With `COc1ccc([C@@H]2Sc3ccccc3NC(=O)[C@@H]2O)cc1`, the Potency entry in [1], in test [2], in [3], in test [17], in [4] and in [12] was “inactive” throughout. The Potency result in test [5], in test [18], in [19], in [7], in [15] and in [9] was “inactive” each time. The compound was called inactive in test [6]. The activity change, positive = activation in test [14] was -18.7% [at 42.5 µM].

`Oc1ccc(Nc2ccccc2)cc1`: the Potency result in test [1], in [2], in [3], in [10], in test [11] and in test [12] was “inactive” each time. Besides, the Potency result in [5], in test [7], in [16] and in [9] was “inactive” each time. In test [6], the compound was classed as inactive. The Potency in [13] was 24.3 µM (active); in [8] it was 21.9 µM (active). Moreover, the activity change, positive = activation in test [14] is -35.9%.

`Nc1ccc(Cl)cc1[N+](=O)[O-]`: the Potency entry in test [2], in test [3], in test [4], in test [11], in test [5] and in test [18] was “inactive” throughout. Moreover, the Potency result in test [13], in test [8], in test [16] and in test [9] was “inactive” in each case. The compound was classed as inactive in [6]. The activity change, positive = activation in [14] is -0.746%.

For the compound `Cc1nccn1-c1ccc(Sc2cccc(C3(C(N)=O)CCOCC3)c2)cc1`, the Potency result in [1], in [10], in [4], in [12], in [5] and in [18] was “inactive” throughout. Also, the Potency result in test [16] and in test [9] was “inactive” each time. For the same compound, the Potency in test [17] was 9.69 µM (active); in test [13], 1.37 µM (active); in test [8], 1.38 µM (active). In addition, the compound was classed as inactive in [6]. The activity change, positive = activation in test [14] is -58%.

For the compound `N#C/C(=C1\SCC(c2ccccc2Cl)S1)n1ccnc1` (configuration not stated), the Potency result in test [1], in test [2], in test [3], in test [10], in test [4] and in test [5] was “inactive” throughout. Moreover, the Potency entry in [18], in test [15] and in test [9] was “inactive” each time. In addition, in test [6], the compound was called inactive.

`COc1cc2c(cc1OC)-c1cc(=Nc3c(C)cc(C)cc3C)n(C)c(=O)n1CC2`: the Potency entry in test [1], in [2], in [3], in [10], in test [4] and in test [11] was “inactive” each time. Further, the Potency entry in test [18], in [19], in [7], in [16] and in [9] was “inactive” in each case. For the same compound, the Potency in [12] and in test [13] was 13.3 µM (active) each time. Moreover, the compound was classed as inactive in test [6]. Moreover, in test [14], the activity change, positive = activation is -48.8% [at 42.5 µM].
